Dicer processing: blocks human Dicer maturation of pre-miR-21; cat-ELCCA pre-miR-21 Dicer processing, chemiluminescence; stronger effect = higher value; z-score at 25 µM; actives 6% (n = 47,000); AID 1347074; in the data active = z-score above about 3, passing the limit was not always enough;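 note: higher signal means more uncleaved substrate so more Dicer inhibition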
Numbers stand for hits; . = inactive. Shown is part of a subset that was picked to be rich in hits.

SMILES | Dicer processing
O=C(Oc1ccc2ccccc2c1C1SCCS1)c1ccc(Cl)cc1Cl | .
CSc1nccc(-c2ccc(S(=O)(=O)N3CCCCC3)s2)n1 | .
O=S(=O)(NC1=NCC2CCCC2N1)c1ccccc1 (centres undefined) | .
CCN(CC)c1ccc(C2Nc3c(C)cccc3-c3cc(C)nn32)c(O)c1 (centres undefined) | .
N#Cc1ccc(C2NC(=O)c3ccccc3N2)cc1 (centres undefined) | .
O=C(c1ccccc1)c1c(CS(=O)(=O)c2ccc(C(F)(F)F)cn2)[nH]n(-c2ccccc2)c1=O | .
CCCS(=O)(=O)N1CCN(Cc2cc(Br)ccc2O)CC1 | .
N/C(=N\NS(=O)(=O)c1cc(C(F)(F)F)cc(C(F)(F)F)c1)c1ccccn1 | .
Cc1ccc(C2CC(c3cccc(C)c3)n3ncnc3N2)cc1 (centres undefined) | .
O=C(O)c1cc(-c2ccccc2Br)nc2cc(C(F)(F)F)cc(C(F)(F)F)c12 | .
O=C(Nc1ccccc1)c1sc2ccccc2c1Cl | .
Cc1cc(Cl)ccc1OC(C)C(=O)Nc1sc2c(c1C(N)=O)CCCC2 (centres undefined) | .
O=C1CC(c2ccccc2Cl)Nc2ccc3ccccc3c21 (centres undefined) | .
CCSCCOC(=O)C1=C(C)NC2=C(C(=O)CCC2)C1c1ccc(OC)c(OC)c1 (centres undefined) | 4.8
C=CCn1c(=S)[nH]c2c(OC)c(OC)c(OC)cc2c1=O | .
C=CCNC(=O)c1cc2c(n(-c3ccc(Cl)cc3)c1=O)CC(C)(C)CC2=O | .
CCOC(=O)c1c(C)n(CCO)c2ccc(O)cc12 | .
O=C1SC(Nc2ccc(F)cc2)C(=O)N1c1ccccc1 (centres undefined) | .
COc1cccc(C2C(C#N)=C3N=C(N)c4ccccc4N3C3=C2C(=O)CC(C)(C)C3)c1 (centres undefined) | .
C#CCN1C(=O)C(O)(CC(=O)c2cc(C)ccc2C)c2ccccc21 (centres undefined) | .
Cc1ccc2ccc(C(Nc3ccccn3)c3ccc(N(C)C)cc3)c(O)c2n1 (centres undefined) | 4.4
O=C(Nc1ccc(F)c(Cl)c1)Oc1ccccc1 | .
CC1(C)Cc2c(c(N3CCCC3)nc3sc4c(N5CCCC5)ncnc4c23)CO1 | .
COc1ccc(Br)c(OC)c1C(=O)NC(=O)Nc1c(F)cccc1F | .
O=C(O)c1ccc(S(=O)(=O)NC2CCS(=O)(=O)C2)cc1 (centres undefined) | .
SMILES | Dicer processing
CCOc1ccc(C2C3=C(CC(C)(C)CC3=O)Nc3nc(C)nn32)cc1 (centres undefined) | .
COc1ccccc1NC(=O)N1c2ccccc2Sc2ccccc21 | 3.15
Cc1csc(NC(=O)c2ccco2)c1C(=O)c1ccccc1 | .
COc1cc2nc(N3CCN(C(=O)c4ccco4)CC3)nc(N)c2cc1OC | .
O=S(=O)(c1ccc2ccccc2c1)N1CCN(C2CCN(Cc3ccccc3)CC2)CC1 | 3.2
Cc1ccc(S(=O)(=O)N/N=C/c2ccc(Cl)c(Cl)c2)cc1 | .
Nc1ncnc2oc(-c3ccccc3)c(-c3ccccc3)c12 | .
CC1=C(C(=O)Nc2ccccc2)C(c2ccco2)C(C#N)=C(SCC(=O)Nc2ccc(F)cc2)N1 (centres undefined) | .
Cc1ccc(S(=O)(=O)n2ccc3cc(N)ccc32)cc1 | 5.7
COc1ccc2[nH]c(=O)c(-c3ccccc3)c(O)c2c1 | .
O=c1c(Cc2ccc([N+](=O)[O-])cc2)c(-c2ccccc2)sc2ccccc12 | 3.6
COC(=O)C1=C(C)Nc2nnnn2C1c1cc(Br)ccc1OC (centres undefined) | .
O=C(Nc1cnn(Cc2ccc(F)cc2)c1)c1nc2ncccn2n1 | .
COc1ccc(/C(C)=N/N=C/c2cc(OC)c(OC)c(OC)c2)cc1 | .
Nc1ncnc2nc(SCCC(=O)O)[nH]c12 | 3.8
Cc1cc(C)c2c(N)c(C(=O)NCc3ccco3)sc2n1 | .
CCOc1ccc(/C(O)=C2/C(=O)C(=O)N(CCCOC)C23C(=O)N(C)c2ccccc23)cc1 (centres undefined) | .
O=C1CCCC2=C1C(c1cccc(OCc3ccccc3)c1)n1ncnc1N2 (centres undefined) | .
COc1ccccc1C1CCN(S(=O)(=O)c2ccc(C)cc2)CC1 | .
C=CCNc1nc2c(c(=O)[nH]c(=O)n2C)n1CCO | .
CSc1ccc(C(Nc2ccccn2)c2ccc3ccc(C)nc3c2O)cc1 (centres undefined) | .
NNC(=S)Nc1cccc(Cl)c1 | .
O=C(CN1CCCCC1)N1c2ccccc2Sc2ccccc21 | .
COc1ccc(C2NC(=O)c3ccccc3N2)cc1O (centres undefined) | .
Clc1cc2nsnc2cc1Cl | .
SMILES | Dicer processing
COc1ccc(C2C3CCc4ccccc4C3=NN2C(=O)Nc2ccc(Cl)c(Cl)c2)cc1 (centres undefined) | .
Cc1csc2ncnc(N/N=C/c3ccccc3Cl)c12 | .
CN(NC(=O)c1ccc(Cl)cc1)c1ncc(Cl)cc1C(F)(F)F | .
Cc1nn(C(=O)Nc2cccc(Cl)c2)c(C)c1Cc1csc2ccc(Cl)cc12 | .
O=C(Nc1ccccc1)c1cc2ccccc2o1 | .
Cc1ccc(N2N=C(N)CC2=O)cc1 | .
O=C(NCc1ccco1)C1CCCN1S(=O)(=O)c1ccc2ccccc2c1 (centres undefined) | .
Cc1ccc(Oc2ncc(Cl)cc2C(F)(F)F)c2c1CCC2 | .
O=C1NC(=S)S/C1=C/c1ccc(Sc2ccc(C(F)(F)F)cn2)c([N+](=O)[O-])c1 | 3.4
Cc1ccc(OC2CCS(=O)(=O)C2)cc1 (centres undefined) | .
NNC(=O)c1oc2nc(-c3ccc(Cl)cc3)cc(-c3ccccc3)c2c1N | .
O=C(c1cc(F)c(F)cc1Cl)n1cccn1 | .
CC(Nc1ncnc2ccccc12)C(=O)O (centres undefined) | 3.3
Cc1cc2n(n1)C(c1ccccc1O)Nc1c(C)cccc1-2 (centres undefined) | 5.17
CC(C)(C)c1ccc(OCC(=O)NN)c(C(C)(C)C)c1 | .
COc1ccc(NS(=O)(=O)c2ccc(NS(=O)(=O)c3ccc(C)cc3)cc2)nn1 | .
CCN1C(=O)C2(/C(=C(/O)c3ccc(C)c(F)c3)C(=O)C(=O)N2CCN(C)C)c2ccccc21 (centres undefined) | .
CCOc1ccc(/C(O)=C2/C(=O)C(=O)N(CCOC)C23C(=O)N(C)c2ccccc23)cc1 (centres undefined) | 4.1
Cn1c(=O)cc(Nc2ccc(Cl)cc2)c2c(=O)n(-c3ccccc3)c(=O)n(-c3ccccc3)c21 | .
CCCC(=O)N(c1ccc2oc(=O)sc2c1)S(=O)(=O)c1ccc(Br)cc1 | .
Cc1cc2nc3n(c2cc1C)C(O)C=C(c1ccccc1)S3 (centres undefined) | .
COc1ccc(Oc2cccc(Cl)c2CNC(=O)Nc2ccc(OCc3ccccc3)cc2)cc1 | .
CN(C)c1ccc(-c2nc3n(n2)C(c2ccc(F)cc2)C2=C(CC(C)(C)CC2=O)N3)cc1 (centres undefined) | 4.6
CC1(C)CC(=O)C2=C(C1)Nc1ccccc1S2 | 4.06
N#CC(C(=O)c1ccccc1Cl)=C1SCCCS1 | .
SMILES | Dicer processing
S=C(NCc1cccnc1)c1ccccc1 | .
CCOc1cc(C2C(C(=O)OCc3ccccc3)=C(C)NC3=C2C(=O)CCC3)ccc1O (centres undefined) | .
CSC1=NC(C)(C)CCC(C)(C)N1 | .
CSc1cc(-c2ccc(Cl)cc2)nc(-c2ccc(Cl)cc2)c1 | .
COc1ccc(OC)c(C(=O)c2oc3ccccc3c2NC(=O)CSc2ccccn2)c1 | 3.3
Cc1ccc(C(=O)COC(=O)c2cc(Cl)ccc2O)cc1C | 4
Cc1ccc(NC(=O)c2ccccc2N)c(N)c1 | .
OCC12CC3CC(CC(Br)(C3)C1)C2 | .
O=C1NC(=S)NC(=O)C1=C/C=C/c1c(O)[nH]c(=S)[nH]c1=O | .
O=C(COc1ccccc1)NC1CCSC1=O (centres undefined) | 3.4
CC(=O)Nc1nnc(CCS(=O)(=O)c2ccc3ccccc3c2)s1 | .
CC(=O)Oc1ccc2c(=O)c(Oc3ccccc3Br)coc2c1 | .
O=C(NCc1ccccc1)c1ncc(C(F)(F)F)cc1Cl | .
N#CCC(=O)NNC(=S)NC1CCCCCC1 | .
Oc1ccc(N2Cc3ccccc3C2)cc1 | .
O=C(CSc1nc2ccccc2nc1N1CCOCC1)NC1CCCC1 | .
CCSCCOC(=O)C1=C(C)NC2=C(C(=O)CCC2)C1c1cccc(F)c1 (centres undefined) | 3.1
Cn1c(=O)[nH]c(=O)c2c1nc(NCCCO)n2CCCc1ccccc1 | 3.4
